This is an account of results in PubChem BioAssay AID493026 (Johns Hopkins Ion Channel Center, 2011).

Structures are written as SMILES. The campaign covered roughly 1,000 compounds. About 150 (15%) were called active.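 Rule for the calls: active = activity change at least 3 SD of negative controls below their mean in both duplicate wells; inactive = the rest.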 The entries come from a sample that favours actives as a whole.

The target in this assay is Potassium voltage-gated channel subfamily KQT member 1 (Homo sapiens) (UniProt P51787). Description: human KCNQ1 channel inhibition, counter-screen for KCNQ2 inhibitor project, cell-based, FluxOR thallium flux (AID 493026).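 For activity change, negative = inhibition: peak minus minimum fluorescence over baseline after thallium addition; 0% = vehicle negative control and -100% = blank without thallium stimulus.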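 Note: CHO cells stably transfected with KCNQ1 and depolarized by potassium stimulus.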 Particulars: KCNQ1-expressing cells, FluxOR thallium flux fluorescence, at 10 µM; active compounds read low. (In general: The purpose of a counterscreen is to sort out artefacts and off-target activity.)
Sequence of Potassium voltage-gated channel subfamily KQT member 1 (Homo sapiens) (P51787 whole entry, looked up): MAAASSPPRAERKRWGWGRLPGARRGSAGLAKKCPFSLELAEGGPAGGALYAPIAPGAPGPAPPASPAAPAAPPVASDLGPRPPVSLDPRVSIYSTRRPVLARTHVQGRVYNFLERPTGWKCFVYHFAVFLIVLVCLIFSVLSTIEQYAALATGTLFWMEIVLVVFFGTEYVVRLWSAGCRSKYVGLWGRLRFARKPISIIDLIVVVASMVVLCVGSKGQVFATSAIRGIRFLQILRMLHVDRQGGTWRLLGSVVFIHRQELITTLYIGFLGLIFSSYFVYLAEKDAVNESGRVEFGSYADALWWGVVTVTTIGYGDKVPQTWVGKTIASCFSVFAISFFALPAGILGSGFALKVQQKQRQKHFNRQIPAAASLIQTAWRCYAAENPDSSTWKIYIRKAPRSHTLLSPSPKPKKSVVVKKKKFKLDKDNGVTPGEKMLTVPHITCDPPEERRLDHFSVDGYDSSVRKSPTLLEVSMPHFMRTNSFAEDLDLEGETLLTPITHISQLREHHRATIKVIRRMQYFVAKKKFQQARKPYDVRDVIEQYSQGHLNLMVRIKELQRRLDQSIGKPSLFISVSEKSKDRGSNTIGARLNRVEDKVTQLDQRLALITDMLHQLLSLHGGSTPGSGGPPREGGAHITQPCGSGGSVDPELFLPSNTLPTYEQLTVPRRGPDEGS
Turning to `CN(C)CC1Oc2ccccc2OC1(O)c1ccccc1` (configuration not stated), the activity change, negative = inhibition is -30.5% (active).

Consider `O=C(NC(c1ccc(Cl)cc1)P(=O)(Oc1ccccc1)Oc1ccccc1)OCc1ccccc1` (configuration not stated), for which the activity change, negative = inhibition entry was “inactive”.
